# Bioassay records deposited in PubChem BioAssay by National Center for Advancing Translational Sciences (NCATS).
# ELG1 repair inh – inhibitors of ELG1-dependent DNA repair in HEK293T cells; 330,000 tested, 2.3% active; Potency, µM (series often up to 46.1 µM), without a hit: top-dose activity change, negative = inhibition, most hits filed as inhibitors; HEK293T ELG1-luciferase reporter, luminescence, 16 h; DNA damage induced by 5-fluorouridine; note: % is set by controls: 0 for no effect and ±100 for the full control effect; nearly all actives have a fitted effect of over 55% in size
#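 Cells (2,000 per well) received 5-fluorouridine plus test compound or DMSO and were incubated 16 hr at 37 °C, 5% CO2. Luciferase activity was read by luminescence 30 min after ONE-Glo addition; signal suppression marked inhibition of damage-induced ELG1 function.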
# SMN2 splice enh – enhancers of SMN2 splice variant expression | HEK293 SMN2-luciferase splicing reporter, luminescence, 30-36 h | 210,000 tested, 2.8% active | Potency, µM (doses to about 46.1 µM), inactives show at the highest dose activity change, positive = activation, actives largely listed as activators | AID 1458; note: % of control where 0% means no effect; nearly all actives have a fitted effect of over 55% in size
#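 HEK293 cells carry an SMN2 […]–luciferase reporter in which exon 7 inclusion puts luciferase in frame. Cells were plated 10-12 h before compound addition, then incubated 30-36 h at 37C. ONE-Glo luminescence was read; sodium butyrate at 4.5 mM final served as control.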
# NPC1 prom act – activates the NPC1 promoter; Huh7 NPC1 promoter luciferase reporter, 24 h; 320,000 tested, 2.4% active; AID 485313; Potency, µM (doses to about 9.22 µM), for inactives: at the top dose activation, usual class: activators; note: % of control where 0% means no effect; nearly all actives have a fitted effect of over 60% in size
#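 Cells: Huh7 expressing luciferase under the NPC1 promoter, 1500/well. Seeded 2 h, compound added, incubated 24 h at 37 °C. Luciferase reagent, 10 min ambient, then luminescence.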
# Rab9 promoter act – activators of Rab9 promoter. Huh7 Rab9 promoter-luciferase reporter, luminescence, 24 h. Potency, µM (doses to about 9.22 µM), for the others: at the top dose activation, negative = inhibition, most hits filed as activators. 320,000 tested, 2.8% active; note: % of control where 0% means no effect; nearly all actives have a fitted effect of over 60% in size
#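 Promoter activation is measured as luciferase luminescence in Huh7 cells stably transfected with a Rab9 promoter–luciferase construct, following 24 h compound exposure at 37 °C and 10 min reagent incubation at ambient temperature.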
# FLuc counter – inhibits or activates purified firefly luciferase, miR-21 counter-screen. P08659. purified FLuc, Km substrates, luminescence inhibition. Potency, µM (highest dose often 57.5 µM), for inactives: at the top dose activity change, negative = inhibition, hits mostly inhibitors. 360,000 tested, 6.9% active. AID 588342;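 note: plate controls were vehicle for no effect and reference inhibitor for full effect; nearly all actives have a fitted effect of over 55% in size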
# Target sequence (P08659 whole entry, looked up): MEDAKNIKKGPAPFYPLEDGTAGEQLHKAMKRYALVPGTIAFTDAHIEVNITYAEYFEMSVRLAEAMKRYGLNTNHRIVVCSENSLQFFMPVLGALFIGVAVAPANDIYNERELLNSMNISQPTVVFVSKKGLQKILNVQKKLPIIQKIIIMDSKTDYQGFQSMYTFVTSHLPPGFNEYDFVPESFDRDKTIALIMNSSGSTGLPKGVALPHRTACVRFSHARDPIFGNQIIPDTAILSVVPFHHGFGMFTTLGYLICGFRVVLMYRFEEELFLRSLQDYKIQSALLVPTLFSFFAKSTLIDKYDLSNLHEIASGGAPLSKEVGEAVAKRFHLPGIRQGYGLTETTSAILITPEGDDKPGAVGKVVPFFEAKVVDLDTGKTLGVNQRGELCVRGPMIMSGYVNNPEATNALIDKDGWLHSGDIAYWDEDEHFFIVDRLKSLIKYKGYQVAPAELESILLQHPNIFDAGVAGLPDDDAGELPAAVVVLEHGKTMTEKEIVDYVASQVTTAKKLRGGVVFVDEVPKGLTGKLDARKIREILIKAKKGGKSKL
#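 Purified P. pyralis luciferase, 10 nM final, with Km-level 10 uM D-luciferin and 10 uM ATP in 50 mM Tris acetate pH 7.5, 10 mM Mg acetate, 0.01% Tween-20, 0.05% BSA; 6-point qHTS titration about 60 µM downward; luminescence read.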
# ELG1 genotox – genotoxicity induction in ELG1-luciferase HEK293T cells | HEK293T ELG1-luciferase reporter, luminescence, 16 h | Potency, µM (highest dose often 46 µM), without a hit: top-dose activity change, positive = activation, most hits filed as activators | 330,000 tested, 1.3% active; note: % of control where 0% means no effect; nearly all actives have a fitted effect of over 60% in size
#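 HEK293T cells expressing luciferase-tagged ELG1 were exposed to compound or DMSO vehicle for 16 hr at 37 °C and 5% CO2. Luciferase activity was then measured with ONE-Glo after 30 min at room temperature.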
# Numbers without * were called inactive; ? = inconclusive; . = no result shown; [ ] = dose if it differs, or a comment. Compounds with a hit are over-represented: about 9.4% of the library has one in this group of screens. Calls come from the whole dose curve; as a rule, active = well fitted curve in the direction sought with a large enough effect; inconclusive = small, poorly fitted or top-dose-only effect, or another doubt; inactive = no such curve, though single readings can be large; an effect the other way counts as inactive or inconclusive. Potency is the fitted concentration of half-maximal effect.
SMILES,ELG1 repair inh,SMN2 splice enh,NPC1 prom act,Rab9 promoter act,FLuc counter,ELG1 genotox
CCc1ccc(Nc2ncc3c(n2)CC(c2ccc(OC)cc2)CC3=O)cc1 (centres undefined),-9%,-15%,-2%,-1%,5%,0%
CC(=O)Nc1ccc(N/C=C2/CCCC2=O)cc1,?,.,4%,1%,-9%,14%
Cc1ccc(CN2CCN(C3CCN(S(=O)(=O)N(C)C)CC3)C(=O)C2=O)cc1,.,.,.,.,-5%,.
O=C(Nc1ccccc1C(=O)Nc1nnc(C(F)(F)F)s1)c1ccccc1Cl,5.2µM*,.,-26%,-26%,?,-18%
O=C(Nc1nn(Cc2ccc(Cl)cc2)cc1Br)c1ccc(COc2ccccc2Cl)o1,18µM*,-56%,-1%,-9%,-2%,-17%
CC1CCN(S(=O)(=O)c2ccc3c(c2)C(=NO)c2cc(S(=O)(=O)N4CCC(C)CC4)ccc2-3)CC1,5.2µM*,-98%,-51%,-37%,1%,-11%
COc1cc(/C=C2/SC(=NCc3ccccc3)N(Cc3ccccc3)C2=O)ccc1O,-19%,-16%,-3%,2%,?,5%
O=c1/c(=C\c2cccnc2)sc2nc3ccccc3n12,?,?,-5%,-2%,-16%[2.3 µM],?
Cc1cc(N2CCOCC2)nc2ccc(Cl)cc12,?,.,?,?,6µM*,?
c1ccc2c[n+](Cc3ccnc4ccccc34)ccc2c1,.,-13%[9.22 µM],.,.,.,.
CCCCN(CC)CCCn1cnc2c([nH]c3ccc(Cl)cc32)c1=O,.,1%,.,.,-3%,.
CC(/C=C/c1ccco1)=N\NC(=O)c1cc(C)[nH]n1,15%,15%,4%,-4%,-2%,13%
CN1CC(=O)N(CC(=O)Nc2cccc(C#N)c2)c2ccccc2C1=O,.,.,.,.,0%,.
CCN1/C(=C/C(=O)c2ccco2)Sc2ccccc21,?,14%,4%,?,24µM*,0%
CN(C)c1ccc(NS(=O)(=O)c2cc(Cl)ccc2Cl)cc1,18%,-8%,-2%,0%,19µM*,5%
Cc1ccc(S(=O)(=O)N2CCN(c3ccccc3)CC2)cc1C(=O)NC1CCCCC1,-11%,.,-3%,-3%,2%,0%
O=C(Nc1ccc(Cl)cc1[N+](=O)[O-])c1ccc2c(c1)OCCO2,?,.,0.56µM*,0.45µM*,?,4.1µM*
CC1CCN(C(=O)c2cc(-c3cccc(Cl)c3)on2)CC1,.,?,.,.,24µM*,.
CCOc1ccc(-n2nc(CO)c(C(=O)NCc3cccc(OC)c3)n2)cc1,.,-14%,.,.,15µM*,.
Cc1ccc(CSc2nnc(SCC(=O)N/N=C/c3ccccc3OCC(=O)O)s2)cc1,0%,.,-2%,-4%,1.5µM*,0%
Cc1ccc(NC(=O)c2cc(S(=O)(=O)N3CCc4ccccc43)ccc2F)cc1Cl,.,.,.,.,3%,.
O=C1ON=C(c2ccccc2)/C1=C/c1ccc(O)cc1,?,.,-4%,-1%,?,?
CCCC(=O)Nc1ccc2nc(SCC(=O)N3CCCC3)sc2c1,?,.,0%,1%,?,0%
O=C(O)c1ccc(NS(=O)(=O)c2ccsc2C(=O)O)c(O)c1,.,-3%,.,.,.,.
CCOC(=O)C1CCN(c2ncnc3c2cnn3C)CC1,-1%,.,-2%,-3%,-3%,-4%
SMILES,ELG1 repair inh,SMN2 splice enh,NPC1 prom act,Rab9 promoter act,FLuc counter,ELG1 genotox
CN(C(=O)CSc1nnc(-c2cccnc2)o1)C1CCCCC1,15%,.,-1%,-1%,-2%,1%
CCc1nc(SCC(=O)c2cccs2)c2oc3ccccc3c2n1,?,-25%,0%,18%,11µM*,-4%
Clc1ccc(-c2cn3cc(Cc4ccccc4)sc3n2)cc1,.,5.6µM*,.,.,0.24µM*,.
CC1CCc2c(sc3ncnc(NS(=O)(=O)c4cccs4)c23)C1 (centres undefined),-3%,5%,-3%,2%,15µM*,0%
COc1ccc(OCc2cc(C(=O)N3CCC(OC)CC3)no2)c2ccccc12,?,.,?,2.5µM*,11µM*,?
CC(C)CSC1=NSC2=NC(=O)/C(=C\c3coc4ccccc4c3=O)C(=N)N12,-1%,21%,1%,-1%,17µM*,0%
COC(=O)c1ccc2nc(-c3cccc(N)c3)cn2c1,?,.,0.5µM*,1µM*,0.6µM*,?
C/C(=N\NC(=O)c1cc(-c2ccc(C)s2)[nH]n1)c1ccco1,?,11µM*,23%,28%,21µM*,14%
CC(=O)[C@@H](C)CCO[C@@]1(C)OCC[C@@H]1C,.,-8%[9.22 µM],.,.,.,.
CC(=O)c1nn(-c2ccc(OC(F)(F)F)cc2)nc1Nc1ccc(Cl)cc1,.,5%,.,.,-8%,.
O=C(N/N=C/c1sc2ccccc2c1O)c1ccccc1,?,-107%,-27%,-30%,17µM*,?
O=C(Cn1ncc(N2CCCC2)c(Cl)c1=O)c1ccc(Cl)cc1,?,13µM*,2.5µM*,1.4µM*,21µM*,?
O=C(Nc1cccc(Br)c1)c1ccc2nc(N3C(=O)CCC3=O)sc2c1,21%,-15%,15%,18%,17µM*,-1%
COC(=O)c1c(-c2ccc(F)cc2)csc1NC(=O)C1CCCO1 (centres undefined),1%,0%,17%,23%,27µM*,7%
Cc1cc2ccccc2n1CCNC(=O)C1CCCCC1,-2%,-56%,-2%,2%,0%,23µM*
Nc1[nH]n(-c2ccccc2)c(=O)c1N=Nc1ccc2c(c1)OCCO2,?,2.2µM*,2µM*,0.5µM*,0.6µM*,?
CCOC(=O)c1csc(NC(=O)c2ccc(OC)c(OC)c2)n1,2%,7%,-3%,0%,-1%,5%
Cc1cc(N2CCOCC2)nc2ccc(NC(=O)CCC(=O)N3CCCCC3)cc12,?,8.9µM*,?,4µM*,?,?
Cc1cc(C)cc(OC(=O)c2cc(-c3ccc4c(c3)OCCO4)on2)c1,.,.,.,.,-29%,.
COc1ccc(/C=N/NC(=O)c2[nH]nc3c2CCc2ccccc2-3)cc1OC,-3%,-10%,-19%,-6%,-7%,-1%
Cn1cccc1-c1nc2ccc(NC(=O)c3ccccc3)cc2[nH]1,?,28%,16%,28%,15µM*,?
COc1cccc(C(=O)NCCC2=CCCCC2)c1OC,?,13µM*,?,4µM*,-9%[2.3 µM],?
O=C(NCC1CCCO1)c1cccc2ccccc12 (centres undefined),?,.,1%,-4%,1%,-4%
COc1cccc(CN2CCN(Cc3cccc4c3OCO4)CC2CCO)c1 (centres undefined),?,.,0.4µM*,0.089µM*,2.4µM*,?
